The text below walks through data of the supplement of paper PMC12632987.

The chains are these.
T1: TRAF2, Q12933
T1 chain: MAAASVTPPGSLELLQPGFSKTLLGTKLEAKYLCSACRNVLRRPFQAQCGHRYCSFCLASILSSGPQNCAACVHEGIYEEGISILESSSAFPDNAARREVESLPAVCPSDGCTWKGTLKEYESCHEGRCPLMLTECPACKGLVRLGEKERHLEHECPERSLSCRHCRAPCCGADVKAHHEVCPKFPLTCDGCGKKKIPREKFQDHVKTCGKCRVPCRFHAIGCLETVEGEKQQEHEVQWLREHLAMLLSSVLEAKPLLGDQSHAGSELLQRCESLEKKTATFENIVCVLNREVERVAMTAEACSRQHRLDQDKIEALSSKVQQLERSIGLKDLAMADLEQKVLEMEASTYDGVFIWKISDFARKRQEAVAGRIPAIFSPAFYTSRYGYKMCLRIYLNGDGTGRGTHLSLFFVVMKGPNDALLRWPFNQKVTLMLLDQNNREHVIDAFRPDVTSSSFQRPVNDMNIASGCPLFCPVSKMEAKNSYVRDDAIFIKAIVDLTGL

B1: traf2_out_13_95_1152 (protein)
chain: SKELAEKINQIADDMLDQVEAKLQALLEKMKAAGKGVEEVQKALDLARYRSVNEAIALLEELSKKYPEFKELFDATIKEIKAIIREAGRKVAELIKEEEA
B2: traf2_out_11_131_656 (protein)
chain: MDAVAMAESAAERVDERLEIAKTLSPEERLRLARQSLDSLEALAEYLKEHVKEMSKEDVEKAAKILRESAEKILEFSPEVEEEAKEVEEAIKKLLEAAKA
B3: traf2_out_20_38_2032 (protein)
chain: SEEEEEERRLEEAIEVANEAYDRYTARFEEWQAAGKTVEEIAEETKKEVKELLEKAGLEEEAKILIEDIDLALSSPDAVRLLVRILARAEALVWQKEKEK
B4: traf2_out_19_16_1989 (protein)
chain: SKEEAEKLKKEMNKYLDEALELAKEAVENLDELSREELMDKLVEISELMRKAKELLQKYLELNKDDEEERKKVTEEFDKKYDEIMKLMTIIVKKIEELLK
B5: traf2_out_11_155_670 (protein)
chain: SEKQKLNNELVNELTEIADELKEKVEKILKEAAAAHPEHAEELAAVIASGKTLSGRSFARLAAQKFRELGLEEEAKKVEELLEEAQKKMNEVVKKYEEKL
B6: traf2_out_3_89_2310 (protein)
chain: GAERERTIEEMRREMERYIRGFRKSAERVAKEMLEDGMSLETLRGVLEAAKSALLEVLRERMRERGLSEEEIEELLEEAGRELDKVVEEVVAEAEERRKA
B7: traf2_out_17_162_1600 (protein)
chain: SELEKFKEKIEKELEELEKERKELEKKLKEIDSLSKEELTDLLVEASEKRRKALELLEKLEENKEKLDKEFYEKYKKRAEEIAEEFQRIANEIMKKLEEK
B8: traf2_out_20_38_2010 (protein)
chain: SEEEKEKEKLEKLVEVANEAYDKYSAEFEKWKAEGKTVEEIAEEVKKRVKEKLSAAGLEEEAKILIEDIDLALSSPNAWRLLVRTLARADALVKQKELNK
B9: traf2_out_17_162_1551 (protein)
chain: SALEEELERLEEELRRLEEELERLKKELENLEKKSKEELTDLLVEASEARRRARELAERLRELEPLIGEERAGELRERAEEIAEELQRIANKIYKELEKK
B10: traf2_out_20_38_2037 (protein)
chain: SEEEEEEKKLQEVIDVANEALDKYEKKIAEWKAEGKTVEEIAEAAKEEVRRLLEEVGLEEEAEILVEDIDRALSSPDAERLIARILARAVALVKQKELNK
B11: traf2_out_11_169_882 (protein)
chain: EEKEKNRKFNDFALELNDKAKKELLAFAEELAKKLGLDVAEVKAIFEANKNSSLSALAAALIEYFRSKGHEDAAAAVLAKYEELQEKINKEGTKKLKELE
B12: traf2_out_17_178_1712 (protein)
chain: SKEEARKEISAATDEMIDLAEAAATRLLEIARKEGSLSPEELAELERARRLGSARTTLALMERAIPKSKSAEEVQAILDEFRKRYAELSKKIAEALEKYE
B13: traf2_out_20_38_2005 (protein)
chain: SEEEEEERRLKIIIEAANEELDRWEKEIEELKAEGKTVEEIAERAKEEVRRLLTAAGLEEEAEELIAEIDLVLDSPDALDAIARILARAKALVVQKELNK
B14: traf2_out_20_3_2071 (protein)
chain: KELEEEAERELERALELLKRAAELADEETAKRLEELIKRLKASRELSVDDRLVVVSEVRREVLELAEEAKAAGKEELAKELEEAAEALNRAAQLLYDILQ
B15: traf2_out_13_95_1038 (protein)
chain: SKELAEKIMEIADEMEERSLALLEAAKEELADDPEAVAVLTEAKRLAETKGISEALHLLREASAANPEHAARFDALIEELEAIRREAGRKVAKLIKEEEE
B16: traf2_out_15_48_1367 (protein)
chain: DAAAYRAAMNAAADRIIATKDEVKKEVKELAKVASPEVKKKLNEVAKLIEAGAGSQEIIAALKEAAKVASPELKAKLEELAERLRAARREASAIAAAMAK
B17: traf2_out_13_95_1077 (protein)
chain: SKETNEKIMEIADEMLDKVNEVLEELAEKVKDDPEMKAKVEEALHLATHRGINEAIHLLKKLAEENEEYKELLEEAIKKLEEIKEKAGKEVAKLLKEEEE
B18: traf2_out_13_95_1157 (protein)
chain: SAELAKKIMEIADEMLDRSLAVLDALLAKAKAAGKLEAEVAEARHLAETRSINEAIAKLRELAKAHPEFKAELDAAIAELEALRREAGRKVAELIKEEEE
B19: traf2_out_17_162_1548 (protein)
chain: GELEERLKELEEELEELERRAEELESLLPELPKLSKEELTDLLVEASEARRRARRLAEEIEKLKEEIGEERAEELRERAEEIAERLQRIANAIYKELEKK
B20: traf2_out_17_162_1532 (protein)
chain: SELEERLRELEEELRELEKRLEELEKELENLENMSKEELSDLLVEASEARRRALELAEELRELRSEIGEERAEELIRRAEEIAERLQRIANKIYEELEKK
B21: traf2_out_17_162_1490 (protein)
chain: EELEERLRELERRLEELERRLKELEEKLKNIDKLSKEELTDLLVEASEAKREARRLAEELRELRERTGREELEELIRRAEEIAERLQRIANIIYKELEKK
B22: traf2_out_18_3_1898 (protein)
chain: SEEKLKEISEKIDEIIDEVTAKAREVLDWLEKNKPEVKERIAALRADLEAGAGPFGILRELARLAKEAGEEEKAKEIEEFLKEKSKELQELVDEYLELRA
B23: traf2_out_13_95_1133 (protein)
chain: SAETAKKIMEIADKMLDEVEKILEELLKIFEKKGIGVEEIKEALYLARHQSINEAIAKLEELSKKYPEFKEELDKAIEEIKALREKAGKEVAEILKKEKE
B24: traf2_out_1_27_1000 (protein)
chain: STEEERELLRRANREIGRASPEEQVEIIKRTLREALERGIDSPEHIAVVLILMLGDEETRERAIEAAREVLREAGISEEAIERMERRVRSGWERLDRLLA
B25: traf2_out_11_169_815 (protein)
chain: EEAEKNRKINDFALELNDEAKKKLLEHAKKLAKEAGLDVEEVEKIFEENKNKSLSAVAAALIKYFRSKGKEEEAEAVLKKYEELKEEINKKVTEKIKELE
B26: traf2_out_13_95_1055 (protein)
chain: SAETAAKINEIADEALERALALLRAAQEEVADDPAASAVLAEALRLAETRGISEAIHLLREAQAADPAHAERFAALIEELEAIRREAGRRVAEVLKEEKE
B27: traf2_out_18_64_1955 (protein)
chain: SELDEEIDRLVDEMDERRRLRLALARALQARAAADPAWQPLLDYFHAHVNDIGAAGARRMLALLAAGAPPAELRAVMEEDLGEGRELQRRLAELLEKREK
B28: traf2_out_18_117_1787 (protein)
chain: MEREEIIERLKEIAEETGRAASELGKLVLEKWEELTPEEKSEAFDVLADLSEVRREAQLLIIEIEEKNLPIEEAKKRLEELEKRAEEALKRAEEKIKRIK
B29: traf2_out_17_178_1705 (protein)
chain: SKEEARKKISEATDKMIDLAQEAAERLLEIAEREGSLSPEELAELRRARRLGSARTTLALMRRAIPRSRSAEEVRRLVEEFEKEYRELSKIIAEELKKYE
B30: traf2_out_13_95_1155 (protein)
chain: SKELAEKIMEIADRMLDEALAVLDELLAAAKAAGKLEEEVARARHLAEHHSINEAIALLRELAKAHPEFKEELDAAIARLEALRREAGREVAELIKKEKE
B31: traf2_out_13_95_1102 (protein)
chain: SRELAEEIMKIADEMIDKANEILEELLKIAKEKGVAEEEVKEALYLAEHRSIREAIHKLKELAKEYPELKEEFEEAIEKLEKLIEEAGKKVAELIKEEKE
B32: traf2_out_6_166_2459 (protein)
chain: ESETLKEIREIIKELSKYSTEIIVKAFDEVAKKVDEESARILRQLKSAVEQAEKLGLDVETALTATVLGLITLGVPEETLLKLLKEVLKEAKKIAEEKEK
B33: traf2_out_13_95_1054 (protein)
chain: SAETAEKINEIADEALEEALALLEEARAEVADDPEASAVLDEALRLAETKGISEAIHLLEEARAADPAHAERFAALIERLRAIRREAGRKVAEVLKEAEE
B34: traf2_out_14_166_1277 (protein)
chain: MTPEEIERIRKIVDELEPLTDAAVARARAILDKVRDKLSPEDLARVEALLALAARNIGSSAINALREIAKIYKKAGLDEAAAAMQALADELEEKLKKLNK
B35: traf2_out_6_156_2405 (protein)
chain: MLEEIEEETLKEIEELIKELAAASEEKKIAYISKIAGTFYRGLQRARAAGASVEELEAFGKRVLEKTKELLDEEGLPQDVKDLILSSLNAVFDVALAEAR

Over roughly 1,800 sequences, “median log2 fold change of GCK-ALFA target abundance (FLAG IP / Myc IP barcode read proportion)” has its median near 0.14; the lowest 2% begin near -0.84. Many of the other results were omitted from the sample, so the lowest values are more common in it than they were.

For this assay, the target named is T1, TRAF2, Q12933. The assay can be described thus: median log2 fold change of GCK-ALFA target abundance (FLAG IP / Myc IP barcode read proportion) (log2 ratio); each designed protein is fused to an ALFA-tag nanobody in HEK293 cells to bring the named protein to FLAG-tagged glucokinase (GCK); Myc marks an untargeted standard; higher = target protein stabilised (more abundant). To be noted: target protein: 3xFLAG-MCP-GCK-ALFA reporter; HEK293 landing pad (RPLP). Put shortly: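 Sequencing of reverse-transcribed, amplified circular RNA barcodes from anti-FLAG and anti-Myc immunoprecipitates provided the readout for an ALFA-nanobody-fused binder library recombined into HEK293 landing-pad cells. Those cells were induced with 2 μg mL^−1 doxycycline, transfected with a plasmid expressing a FLAG-tagged target and a Myc-tagged standard, and lysed after 48 h. Target abundance is the per-binder median log2 ratio of FLAG to Myc barcode read proportions. Only barcodes at a proportion of ≥10^−7 in both replicates and binders with ≥3 barcodes per replicate were kept, with a 10^−6 pseudocount added before the two replicates were pooled.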
Take B1: the “median log2 fold change” value was -0.574.
The same measure for B2: 0.344; for B3: -1.23.
As for B4, the “median log2 fold change” value came to 0.137.
Regarding B5, the “median log2 fold change” value came out at 0.263.
The figure for B6 is -1.13; for B7 it is 0.0488; for B8 it is -1.49.
The same measure for B9: 0.0543; for B10: -1.45.
The same measure for B11: 0.444.
Regarding B12, the “median log2 fold change” value was 0.217.
The same measure for B13: -1.09; for B14: 0.112; for B15: -0.177.
Turning to B16, the “median log2 fold change” value is -0.184.
The figure for B17 is -0.0213; for B18 it is -0.558; for B19 it is 0.22.
The figure for B20 is 0.0409; for B21 it is -1.17; for B22 it is -0.192.
The same measure for B23: -0.0113; for B24: 0.155.
Consider B25, for which the “median log2 fold change” value was found to be 0.235.
The same measure for B26: 0.257.
For B27, the “median log2 fold change” value was 0.163.
The same measure for B28: 0.101.
With B29, the “median log2 fold change” value was -0.521.
The same measure for B30: -0.372.
The figure for B31 is -0.486.
The same measure for B32: 0.077; for B33: 0.213; for B34: 0.354.
As for B35, the “median log2 fold change” value was 0.151.
